The list is not random: actives were taken first. Their share in the collection is about 4.5%.
DAX1 inh-1: DAX1 (NR0B1) inhibition, primary screen. HEK293T StAR-luciferase reporter, SF-1/DAX-1 repression relief. inhibition, % at 6.8 µM. 370,000 compounds, 1.1% hits;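 active = inhibition above the mean over all tested compounds plus 3 SD, cut at about 3.6% in these data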;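 note: 0% = DAX-1 cells with DMSO and 100% = cells lacking DAX-1 with DMSO; higher inhibition means more luminescence from relief of DAX-1 repression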
ssDAF12 agonist: activators of S. stercoralis DAF-12 nuclear receptor; HEK293 ssDAF-12/GRIP1 lit1-tk-luc reporter, luminescence; % of 3 µM dafachronic acid response; activation, % at 6.8 µM; 370,000 compounds, 1% hits;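 active = activation above the mean over all tested compounds plus 3 SD, cut at about 0.9% in these data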;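 note: 0% = DMSO-only wells and 100% = 3 µM delta7-dafachronic acid wells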
DAX1 inh-2: NR0B1 (DAX1) inhibition. HEK293 Gal4-DAX1 luciferase reporter, luminescence. inhibition, % at 6.75 µM. 340,000 compounds, 0.99% hits. AID 504766;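 active = inhibition above the mean over all tested compounds plus 3 SD, cut at about 4.2% in these data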;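 note: 0% = DAX1-transfected cells with DMSO and 100% = empty-vector control cells with DMSO; inhibition shows as a rise in luminescence from relieved DAX1 repression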
Target sequence (P51843 207-470 limits assumed): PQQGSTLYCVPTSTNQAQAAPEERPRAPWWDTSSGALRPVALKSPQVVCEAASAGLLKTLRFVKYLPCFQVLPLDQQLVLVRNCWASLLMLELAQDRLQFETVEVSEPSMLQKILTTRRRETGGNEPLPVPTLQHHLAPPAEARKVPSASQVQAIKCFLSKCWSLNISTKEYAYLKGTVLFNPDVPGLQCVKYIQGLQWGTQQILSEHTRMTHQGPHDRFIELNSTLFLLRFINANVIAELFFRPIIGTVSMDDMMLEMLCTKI
hgDAF-12 ag: hgDAF-12 agonism, primary luciferase screen. activation, % at 6.8 µM. 370,000 compounds, 1.8% hits. HEK293 GAL4-hgDAF12 UAS-luciferase reporter, agonist luminescence; normalized to butyrate control;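 active = activation above a cutoff set at the mean of all screened compounds plus 3 SD, cut at about 10% in these data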;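 note: 0% = DMSO wells and 100% = sodium butyrate wells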
hcDAF-12 act: activates DAF-12 receptor from parasite H. contortus; HEK293 hcDAF-12 lit1-tk-luc reporter, luminescence; 0% DMSO, 100% Δ7-dafachronic acid; activation, % at 6.8 µM; 370,000 compounds, 1.4% hits;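 active = activation above the mean of all tested compounds plus 3 SD, cut at about 5.5% in these data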;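 note: 100% = response to 3 µM Δ7-dafachronic acid high control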
FXN GAA850 act: increases GAA850 frataxin promoter reporter activity; HEK293 lucGAA850 FXN promoter luciferase reporter, 24 h; percent of 10 µM SAHA response; activation, % at 6 µM; 360,000 compounds, 0.56% hits;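 active = activation above the average of all compounds screened plus 3 SD, cutoff fixed separately per campaign, cut at about 7.5% in these data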;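 note: 0% = DMSO wells and 100% = 10 µM SAHA wells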
LXRb hcDAF ctr: activates human LXR-beta, counter-screen for hcDAF-12 agonists | shares compounds with hcDAF-12 act | HEK293 Gal4-LXR tk-luc reporter, luminescence, 24 h; normalized: DMSO 0%, positive control 100% | activation, % at 6.8 µM | 3,400 tested, under 10 active | AID 743027;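 active = mean percent activation of the reporter above a cutoff set as the average over tested compounds plus their standard deviation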
hcDAF12 conf: hcDAF-12 agonism, confirmation assay; activation, % at 6.8 µM; HEK293 hcDAF-12 lit1-tk-luc reporter, luminescence; % of Δ7-dafachronic acid response; shares compounds with hcDAF-12 act; AID 743032; 3,400 compounds, 61% hits;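 active = mean activation across triplicate tests above the threshold derived from the earlier primary screen, cut at about 5.5% in these data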;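 note: 0% = DMSO only wells and 100% = 3 µM Δ7-dafachronic acid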
* marks the source's active call; other numbers are inactive results; . = not tested or not shown.

SMILES	DAX1 inh-1	ssDAF12 agonist	DAX1 inh-2	hgDAF-12 ag	hcDAF-12 act	FXN GAA850 act	LXRb hcDAF ctr	hcDAF12 conf
O=C(Nc1nccs1)C(=O)c1c[nH]c2ccccc12	3	1.8*	1	9	6.5*	4	1	8.0*
COC(=O)Cc1nnn2c1[C@@H](C)[C@@H](c1ccccc1Br)O[C@@H](C)C2	-1	-1	.	1	-1	.	.	.
O=C(OCc1cn(Cc2ccc(F)c(F)c2)nn1)N1CCCC1	0	0	.	-3	0	.	.	.
O=C(O)c1ccc2c(c1)SC1=NS(=O)(=O)CCN12	0	-1	0	4	-1	0	.	.
Cn1c(SCC(=O)Nc2cccc(F)c2)nc2c([nH]c3ccccc32)c1=O	0	0	0	3	6.7*	4	0	4
O=C(C(=O)N1CCC(CNC(=O)c2sc3ccccc3c2Cl)CC1)c1cccs1	-2	-2	.	-4	-4	.	.	.
O=S(=O)(c1cc(Cl)ccc1Cl)N1CCN(Cc2ccc3c(c2)OCO3)CC1	0	-2	1	2	3	-1	.	.
CC/C(=N/NC(=O)c1ccc2c(c1)OCO2)c1ccccc1O	0	1.1*	4.9*	4	14*	0	0	0
COC(=O)[C@]12C[C@H](CC(=O)NCc3ccccc3)C(=O)N(Cc3cccc4ccccc34)C1=C[C@H](COCc1ccccc1)O[C@@H]2C	-1	0	.	1	-1	.	.	.
CC(C)CNc1cccc2c1S(=O)(=O)N(Cc1cn(Cc3ccc(C(F)(F)F)cc3)nn1)Cc1ccccc1O2	0	-1	.	2	-1	.	.	.
O=C(Nc1ccc2nc3n(c(=O)c2c1)CCCC3)c1ccccc1F	1	0	1	2	0	1	.	.
O=C(NNc1nc2ccccc2s1)C1CC1	0	1	0	1	3	-1	.	.
CN1CCC(=NNC(=O)C(=O)NC(C)(C)C)CC1	0	-1	1	3	1	1	.	.
Cc1csc(NC(=O)CSc2sc3c(O)cc(=O)[nH]c3c2C#N)n1	0	0	-1	0	6.6*	-1	0	3
COC(=O)[C@]12C[C@H](CC(=O)NCc3ccc(C)o3)C(=O)N(Cc3ccc4c(c3)OCO4)C1=C[C@H](COCc1ccccc1)O[C@@H]2C	-2	-1	.	-1	-3	.	.	.
CCN1Cc2nnn(Cc3ccccc3)c2-c2cc(N3CCCC3)ccc2S1(=O)=O	0	-2	.	1	-3	.	.	.
COCCCNC(=O)CCC(=O)NNc1nc2ccccc2c2nc(C)nn12	0	0	1	1	7.2*	2	0	3
CC(C)CN1C(=O)C[C@@]2(C(=O)N(C)c3ccc(NC(=O)c4cc(F)ccc4F)cc32)C1c1ccccc1 (some centres not stated)	0	-2	.	-3	0	.	.	.
O=C(CN1CCCCCC1)N/N=C/c1ccc2ccccc2c1	1	0	1	4	8.1*	-1	0	2
O=C(c1ccccc1)c1ccc2ccccc2n1	0	-1	2	1	-2	-1	.	.
Cn1cc(C2CC(c3ccccc3)=NN2C(=O)c2ccccc2)c2ccccc21 (configuration not stated)	2	0	2	6	7.9*	-1	0	4
O=c1cc[nH]c2c(Cl)cccc12	1	0	1	4	7.2*	2	0	5.7*
O=C(Nc1ccc(Cl)cc1)Nc1cnccn1	0	-2	4	7	-1	3	.	.
Cc1ccsc1/C=C1\CCc2ccccc2C1=O	3	1.4*	-3	10	12*	-1	2	14*
OCC1CCCN(C(=S)Nc2ccc(OC(F)F)cc2)C1 (configuration not stated)	1	-1	1	4	11*	2	0	0
SMILES	DAX1 inh-1	ssDAF12 agonist	DAX1 inh-2	hgDAF-12 ag	hcDAF-12 act	FXN GAA850 act	LXRb hcDAF ctr	hcDAF12 conf
O=C(OCC#CCSc1nnc(-c2cccc3ccccc23)o1)c1csc2ccccc12	.	-2	.	-2	-2	.	.	.
Cc1csc(-c2ccc3cc(Cl)cc(Cl)c3n2)n1	1	0	.	2	10*	.	1	11*
Cc1c(C(=O)/C=C/c2cccs2)oc2ccc(F)cc12	0	0	2	12*	8.3*	2	1	14*
CC(C)C(=O)N[C@H]1[C@H](O)CCC[C@@]12C(=O)N(Cc1ccccc1)c1ccccc12	1	-1	.	2	1	.	.	.
COc1ccc(NC(=O)CCNC(=O)N2CC(=O)Nc3ccccc32)cc1	1	-1	1	3	0	1	.	.
O=C(c1cc2cc(F)ccc2[nH]1)N1CCc2ccccc21	2	1.9*	5.0*	13*	16*	3	1	9.2*
COc1ccc(Nc2nc(-c3ccc(OC)cc3)c(CCC(=O)O)s2)cc1	1	-1	0	4	1	4	.	.
Nc1nc2ncccn2c1-c1ccc(C(F)(F)F)cc1	-1	0	.	-2	6.9*	.	0	-1
COc1ccc(-c2cc3nc(C)cc(C)n3n2)cc1	3	2.7*	8.0*	12*	9.2*	6	1	13*
Cc1ccc(NCC(=O)c2ccccc2)cc1Cl	0	0	1	2	7.7*	-2	0	3
Cc1ccc2ccc(C3C(=O)c4ccccc4C3=O)nc2c1	3	1.8*	1	14*	15*	7	2	19*
CCN(CC(=O)NC1CCS(=O)(=O)C1)C(C)C(=O)Nc1ccc(F)cc1 (configuration not stated)	0	-1	-1	1	-1	1	.	.
O=C1/C(=C/Nc2ccc3c(c2)OCO3)CCc2ccccc21	1	0	-3	9	9.4*	-3	1	7.5*
CN1C(=O)C[C@@](C#N)(C(=O)NCC(F)(F)F)[C@H]1c1ccccc1	0	-1	.	3	3	.	.	.
O=C(Cn1cnc2ccccc2c1=O)N1CCCCC1	0	-1	.	7	6	.	.	.
Cc1ccc(S(=O)(=O)N2c3ccc(F)cc3C[C@H]2CSc2ccccc2)cc1	.	-1	.	0	-2	.	.	.

Screens deposited in PubChem BioAssay by The Scripps Research Institute Molecular Screening Center.
